Experimental data from PubChem BioAssay (NCI).
About 83,000 compounds went through this panel and 20% of them were active in at least one assay; those are over-represented in the sample as a whole.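 Single-dose data. Exposure time 48 hours. Values below 10 considered active.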 Unmarked numbers belong to inactive results. The source made the active and inactive calls.

Columns and labels:
Assay in all cases: NCI-60 one-dose screen, 48 h (100 = growth as untreated, 0 = no growth, -100 = all killed)
Details in all cases: 10 µM unless noted
NCI-H226 lung = tested on: NCI-H226 lung
NCI-H322M lung = tested on: NCI-H322M lung
HOP-62 NSCLC = tested on: HOP-62 NSCLC
NCI-H460 lung = tested on: NCI-H460 lung
HOP-92 NSCLC = tested on: HOP-92 NSCLC
NCI-H522 lung = tested on: NCI-H522 lung
786-0 renal = tested on: 786-0 renal
DU-145 prostate = tested on: DU-145 prostate
K-562 leukemia = tested on: K-562 leukemia
MDA-MB-231 breast = tested on: MDA-MB-231 breast
RXF 393 renal = tested on: RXF 393 renal
SF-268 CNS = tested on: SF-268 CNS
SF-295 CNS = tested on: SF-295 CNS
SF-539 CNS = tested on: SF-539 CNS
UACC-257 melanoma = tested on: UACC-257 melanoma
M14 melanoma = tested on: M14 melanoma
COLO 205 colon = tested on: COLO 205 colon
MALME-3M melanoma = tested on: MALME-3M melanoma
A549/ATCC NSCLC = tested on: A549/ATCC NSCLC

| Structure (SMILES) | growth (NCI-H226 lung) | growth (NCI-H322M lung) | growth (HOP-62 NSCLC) | growth (NCI-H460 lung) | growth (HOP-92 NSCLC) | growth (NCI-H522 lung) | growth (786-0 renal) | growth (DU-145 prostate) | growth (K-562 leukemia) | growth (MDA-MB-231 breast) | growth (RXF 393 renal) | growth (SF-268 CNS) | growth (SF-295 CNS) | growth (SF-539 CNS) | growth (UACC-257 melanoma) | growth (M14 melanoma) | growth (COLO 205 colon) | growth (MALME-3M melanoma) | growth (A549/ATCC NSCLC) |
| --- | --- | --- | --- | --- | --- | --- | --- | --- | --- | --- | --- | --- | --- | --- | --- | --- | --- | --- | --- |
| CC1(C)N=C(N)N=C(N)N1c1cccc(CN)c1 | 92.7% | 94.3% | 92.3% | 111% | 80.5% | 80.7% | 99.1% | 109% | 116% | 98.8% | 103% | 101% | 94.7% | 99.3% | 86.5% | 96.7% | – | – | – |
| Cc1cc2c(F)c(Oc3ncnc(Nc4ccc(N5C[C@@H](C)N[C@@H](C)C5)cc4)c3C#N)cc(F)c2[nH]1 | 74.1% | 47.9% | 75.8% | 6.38% (active) | 89.1% | – | – | 38.9% | -40.4% (active) | -0.722% (active) | -25.7% (active) | 29.3% | 17.4% | -78.7% (active) | 65.9% | – | -56.5% (active) | 75% | – |
| COc1ccc(-c2nc3ncccn3c2/C=C/C(=O)c2cc(OC)c(OC)c(OC)c2)cc1 | -24.4% (active) | 16.1% | -12.4% (active) | -79.4% (active) | -0.213% (active) | -44.6% (active) | -26% (active) | 2.9% (active) | 6.79% (active) | 21.1% | -24.4% (active) | 13.4% | -31.5% (active) | -87.2% (active) | 41.2% | – | – | 61.8% | 10.2% |
| O=C(Nc1ccccn1)[C@H](O)[C@@H](O)C(=O)N1CCOCC1 | 95.3% | 115% | 104% | 105% | 106% | 102% | 107% | 106% | 115% | 100% | 119% | 106% | 109% | 107% | 101% | 103% | – | 114% | 99.6% |
| NS(=O)(=O)Oc1ccc(-c2sc3cc(O)ccc3c2C(=O)c2ccc(OCCN3CCCCC3)cc2)cc1 | 79% | 90.6% | 67% | 20.3% | 60.4% | 65.8% | 71.6% | 51.2% | 14.1% | 72% | 66.8% | 68.4% | 48.1% | 62.8% | -44.2% (active) | -17% (active) | – | 63.7% | 33.4% |
| Cc1nc2ccc(C(=O)NCc3cc(C(=O)O)c(C)o3)cc2nc1C | – | 96.9% | 77% | 100% | 90.8% | 92.2% | 94.4% | 105% | 110% | 101% | 97.4% | 91.4% | 102% | 96.2% | 87.2% | 91.4% | – | 93.4% | 91.4% |
| CCn1c(Sc2nnc(NC(=O)CSC(=S)N3CCCCC3)s2)nc2c1c(=O)n(C)c(=O)n2C | 86.6% | 101% | 87.1% | 101% | 81.1% | 38.1% | 92.4% | 98% | 43.6% | 103% | 86.2% | 96% | 83.9% | 97.7% | 94.4% | 67.9% | – | 71.5% | 78.1% |
| C[C@@H](C[C@H](CCOCc1cccnc1)c1ccccc1)c1cc2ccccc2o1 | 80.2% | 90.5% | 81.8% | 98.4% | 84.9% | 78.2% | 93.8% | 98.7% | 81.5% | 98.1% | 92.8% | 89.3% | 97.6% | 98.8% | 94% | 92.8% | – | 95.5% | 90.2% |
| Cc1cc(=O)c2cc3nc(-c4cccnc4)oc3c(Br)c2o1 | 116% | 109% | 101% | 104% | 92% | 62.9% | 96.8% | 119% | 84% | 111% | – | 107% | 120% | 106% | 106% | 98.8% | – | 98.7% | 97.2% |
| O=c1[nH]c(NCc2nnnn2-c2ccc(Br)cc2)nc2sc3c(c12)CCCC3 | – | 91.1% | 94.1% | 100% | 94.5% | 72.2% | 88% | 106% | – | 92.4% | 103% | 98.7% | 92.1% | 95.9% | 96% | – | 97.9% | 112% | 77.4% |
| CCCCOc1ccc(NC(=O)n2nc(N=NN(C)C)c3ccc(Cl)cc32)cc1 | 96.3% | 99.4% | 88.3% | 110% | 93% | 90.1% | 109% | 106% | 93.7% | 104% | 112% | 102% | 101% | 104% | 125% | 89.4% | – | 122% | 111% |
| C[C@@H]1CC[C@@H]2[C@@H]1[C@H](OC(=O)/C=C/c1ccccc1)[C@]1(CCCOCCOCCOCCOC(=O)CCCC[C@@H]3SC[C@@H]4NC(=O)N[C@@H]43)C[C@@H](OC(=O)CO)[C@@]2(C)O1 | 105% | 92.6% | 99.3% | 106% | 108% | 85% | 97.6% | 103% | – | 106% | 108% | 102% | 107% | 103% | 109% | – | 112% | 99.6% | 97.7% |
| CCCN1CCN(c2ccc3nc(-c4ccc5nc(-c6ccc(OCC)c(OCC)c6)[nH]c5c4)[nH]c3c2)CC1 | -58.2% (active) | -18.7% (active) | -64.9% (active) | -80.3% (active) | 40.5% | -44.8% (active) | -89% (active) | -64.1% (active) | -5.53% (active) | -80.2% (active) | -92.3% (active) | 15.8% | -63.2% (active) | -87.9% (active) | -29.7% (active) | -65.7% (active) | – | -82.4% (active) | -50.2% (active) |
| CCOC(=O)c1ccc(NC(=O)CCCN(CC)CC)cc1 | 103% | 92.4% | 101% | 107% | 78% | 63.6% | 87.2% | 105% | 97.7% | 114% | 130% | 104% | 103% | 103% | 108% | 91.3% | – | 98.5% | 90.5% |
| Cc1ccccc1NC(=O)CN(C)C | 97.9% | 89.9% | 97.9% | 113% | 123% | 82.6% | 99.7% | – | 0.938% (active) | 105% | 124% | 103% | 97.3% | 98.3% | 99.3% | 104% | – | 87.2% | – |
| Clc1ccc(-c2nnc(-c3ccco3)o2)cc1 | 91.7% | 93.6% | 80.9% | 108% | 72.6% | 99.1% | 86.8% | 99.5% | 93.3% | 99% | – | 101% | 112% | 106% | 93.5% | 101% | – | 113% | 96.8% |
| CC[C@]1(O)C[C@H]2CN(CCc3c([nH]c4ccccc34)[C@@](C(=O)OC)(c3cc4c(cc3OC)N(C=O)[C@H]3[C@@](O)(C(=O)OC)[C@H](OC(C)=O)[C@]5(CC)C=CCN6CC[C@]43[C@@H]65)C2)C1 | 28.2% | 43.7% | 11.7% | -2.68% (active) | 72.3% | -13.1% (active) | 12.4% | -42.5% (active) | -0.624% (active) | -27.1% (active) | -36% (active) | 23.9% | 13.6% | -28.7% (active) | 5.68% (active) | – | -57.2% (active) | 45.4% | 16.6% |
